Hit rate of the full screen: of about 350,000 compounds, about 6,000 (1.7%) were called active. Inconclusive results (about 5%) are left out. Cut-off read from the data, not from the text of the source: active = CPE inhibition above about 20% (passing the limit was not always enough); inconclusive = no clear call, values can overlap the other calls; tested in BHK-21 cells. This excerpt belongs to a sample that is enriched for actives.

A short description of this assay: inhibitors of DENV2 cytopathic effect, primary screen, cell-based, plate reader, single concentration (AID 651640).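 Note: 0% = median of neutral control wells and 100% = median of positive control wells.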 The note with it: DENV2-infected cells, cytopathic effect rescue, at 9.99 µM, stronger effect = higher value. (Damage to the host cells serves as the signal in cytopathic effect assays.)
Turning to `C[C@@H]1CN([C@H](C)CO)C(=O)c2cccc(NC(=O)NC3CCCCC3)c2O[C@H]1CN(C)Cc1ccc(C(F)(F)F)cc1`, the CPE inhibition was 0.691% (inactive). The figure for `CC(C)NC(=O)N(C)C[C@@H]1Oc2ccc(NC(=O)Cn3cnnn3)cc2CC(=O)N([C@H](C)CO)C[C@H]1C` is -6.63% (inactive).

In the case of `C[C@H]1CN([C@@H](C)CO)S(=O)(=O)c2ccc(C3=CCCC3)cc2O[C@H]1CN(C)C(=O)Nc1ccc2c(c1)OCO2`, the CPE inhibition is -1.69% (inactive). The figure for `C[C@H]1CN([C@@H](C)CO)C(=O)c2cc(C#CCN(C)C)cnc2O[C@H]1CN(C)C(=O)Cc1ccccc1` is -2.97% (inactive). The figure for `C[C@@H]1CN([C@@H](C)CO)C(=O)c2cc(C#CCc3ccccc3)cnc2O[C@@H]1CN(C)C(=O)C1CCOCC1` is 95.4% (active); for `O=C(CN1CCOCC1)N[C@H]1CC[C@@H](CCNS(=O)(=O)c2ccccc2F)O[C@H]1CO` it is 1.76% (inactive); for `OC[C@H]1[C@@H](c2ccc(C#Cc3ccccc3F)cc2)[C@H]2CN(CC3CCOCC3)CCCCN21` it is -16.8% (inactive). The same measure for `COc1ccc(CN2C[C@H]3CON(C)[C@H]3C[C@H]2c2ccc(-c3cccc(F)c3)cc2)cc1`: 27.4% (active); for `C[C@H]1CN([C@@H](C)CO)C(=O)c2cccc(NC(=O)Nc3cccc4ccccc34)c2O[C@@H]1CN(C)C(=O)NC1CCCCC1`: 43.8% (active); for `COc1ccc(NC(=O)N(C)C[C@H]2OCCCC[C@H](C)Oc3ccc(NS(=O)(=O)c4ccc(Cl)cc4)cc3C(=O)N([C@@H](C)CO)C[C@H]2C)cc1`: 12.8% (inactive).

For `NC(=O)C1CCN(C(=O)COc2ccc3c4c(c(=O)oc3c2)CCC4)CC1`, the CPE inhibition was 68.3% (active). Consider `O=C(C[C@@H]1CC[C@H]2[C@@H](COC[C@H](O)CN2S(=O)(=O)c2ccccc2)O1)NCCN1CCCC1`, for which the CPE inhibition is -4.25% (inactive).

As to `Cc1ccc(S(=O)(=O)CCC(=O)OCC(=O)NCCc2ccc(S(N)(=O)=O)cc2)cc1`, the CPE inhibition is 2.48% (inactive).

Consider `C[C@H](CO)N1C[C@H](C)[C@H](CN(C)Cc2cccc(F)c2)Oc2ncc(C#CCN(C)C)cc2C1=O`, for which the CPE inhibition was -7.01% (inactive). The figure for `CN(C)C(=O)[C@@H]1[C@@H](CO)[C@@H]2Cn3c(cccc3=O)[C@H]1N2C(=O)c1ccc(F)cc1` is 2.89% (inactive); for `COC(=O)CCCCCN1C(=O)NC(c2ccc(-c3ccccc3)cc2)C(C(=O)OCc2ccccc2)=C1C` (stereo not drawn) it is -1.13% (inactive); for `O=C(c1cccnc1)N1CC(=O)N2[C@H](CO)[C@@H](c3ccc(-c4ccc(F)cc4)cc3)[C@@H]2C1` it is -0.715% (inactive).

With `CCCNC(=O)N1C[C@@H](O)COC[C@@H]2O[C@@H](CC(=O)O)CC[C@H]21`, the CPE inhibition is 5.1% (inactive). The same measure for `COc1ccc(NC(=O)C2(C)Cc3c(-c4cccc(NC(C)=O)c4)ccnc3O2)cc1` (stereo not drawn): -2.95% (inactive). The figure for `C[C@@H]1CCCCO[C@H](CN(C)C(=O)Nc2ccc3c(c2)OCO3)[C@H](C)CN([C@H](C)CO)C(=O)c2cc(NS(C)(=O)=O)ccc2O1` is 11.9% (inactive); for `COc1ccc(S(=O)(=O)N(C)C[C@@H]2Oc3c(NS(=O)(=O)c4ccccc4)cccc3C(=O)N([C@@H](C)CO)C[C@@H]2C)cc1` it is -6.28% (inactive).

Take `Cc1cc(C)n2c(NCc3ccccc3)c(CC(C)C)nc2n1`: the CPE inhibition is -7.45% (inactive). The same measure for `COc1ccc(C#Cc2cnc3c(c2)C(=O)N([C@H](C)CO)C[C@H](C)[C@@H](CN(C)C)O3)cc1`: 19.9% (inactive); for `Cc1ccc(S(=O)(=O)NCC[C@H]2CC[C@@H](NS(=O)(=O)c3ccccc3Cl)[C@H](CO)O2)cc1`: -7.15% (inactive); for `O=S(=O)(NC[C@H]1[C@@H](c2ccccc2)[C@@H](CO)N1CC1CC1)c1ccccc1`: 8.65% (inactive). The figure for `Cc1ccccc1OCCC(=O)OCC(=O)NC(C)c1ccccc1` (stereo not drawn) is 4.9% (inactive); for `Cc1cc(C(=O)NNC(=O)c2ccccc2O)c(C)o1` it is -2.62% (inactive). The figure for `O=C(O)C[C@@H]1CC[C@H](NC(=O)CCN2CCCCC2)[C@H](CO)O1` is 20.1% (active).

Regarding `CCS(=O)(=O)N1Cc2cc(C(=O)N(C)C)nc(-c3cccc(-c4ccc(C#N)cc4)c3)c2[C@H]1CCO`, the CPE inhibition is 20.3% (active). The same measure for `COc1ccccc1C(=O)Nc1ccc(Nc2ccccc2)cc1`: 1.78% (inactive); for `C[C@@H]1CN([C@H](C)CO)C(=O)c2cc(NC(=O)Nc3ccc(F)cc3)ccc2O[C@@H](C)CCCCO[C@H]1CN(C)Cc1ccc(Cl)c(Cl)c1`: -2.33% (inactive); for `O=S(=O)(c1ccccc1F)N1[C@@H]2CNC[C@H]1C2c1ccc(-c2cncnc2)cc1` (stereo partly drawn): -1.33% (inactive). As to `CCCNC(=O)N1[C@H](CO)[C@@H]2c3ccccc3N(C(=O)C3CCOCC3)C[C@@H]21`, the CPE inhibition is 9.68% (inactive).

Regarding `CC(C)CC#Cc1ccc([C@H]2[C@H]3CN(C(=O)c4cnccn4)CC(=O)N3[C@H]2CO)cc1`, the CPE inhibition was 6.05% (inactive). The figure for `C[C@H]1CN([C@@H](C)CO)S(=O)(=O)c2ccc(-c3cncnc3)cc2O[C@H]1CN(C)Cc1ccncc1` is 35.7% (active); for `C[C@@H]1CCCCO[C@H](CN(C)CC2CCCCC2)[C@H](C)CN([C@H](C)CO)C(=O)c2cc(NS(=O)(=O)c3ccc(F)cc3)ccc2O1` it is -1.47% (inactive); for `C[C@H](CO)N1C[C@H](C)[C@@H](CN(C)C(=O)Nc2ccnc(N3CCOCC3)c2)OCc2ccccc2-c2c(n(C)c3ccccc23)C1=O` it is -11.2% (inactive). The figure for `COC(=O)CCCCCCC(=O)Nc1ccc(C2OC(CSc3nc(-c4ccccc4)c(-c4ccccc4)o3)CC(c3ccc([N+](=O)[O-])cc3)O2)cc1` (stereo not drawn) is -6.28% (inactive); for `C[C@@H]1CN([C@@H](C)CO)C(=O)c2cc(NC(=O)CCCN(C)C)ccc2O[C@@H](C)CCCCO[C@@H]1CN(C)S(=O)(=O)c1ccc(Cl)cc1` it is -4.63% (inactive). Consider `COc1ccc2c(c1)[C@H]1[C@H](CO2)[C@H](c2ccccc2)[C@]2(C)C(=O)Nc3cc(F)c(F)cc3C(=O)N12`, for which the CPE inhibition is -1.62% (inactive).

With `COc1ccccc1NC(=O)N[C@H]1CC[C@@H](CC(=O)NCc2ccc(Cl)c(Cl)c2)O[C@H]1CO`, the CPE inhibition is -2.11% (inactive). Turning to `CCOc1ccccc1Nc1ccc2nonc2c1[N+](=O)[O-]`, the CPE inhibition was 22.7% (active). The figure for `O=C(C[C@H]1C[C@H](C(=O)N2CCOCC2)[C@@]2(CCC3CCCC3)c3[nH]c4ccc(Cl)cc4c3CCN2C1=O)NCc1ccco1` is 88.4% (active); for `COCCn1c(SCC(=O)Nc2ccc(F)cc2F)nc2c(c1=O)SCC2` it is -1.37% (inactive); for `C[C@H]1CCCCO[C@H](CN(C)C(=O)NC2CCCCC2)[C@@H](C)CN([C@@H](C)CO)C(=O)c2cc(NC(=O)Nc3ccc4c(c3)OCO4)ccc2O1` it is 34.9% (active). As to `O=C(C[C@H]1CC[C@H]2[C@@H](COC[C@@H](O)CN2S(=O)(=O)c2ccc(Cl)cc2)O1)NCCN1CCCCC1`, the CPE inhibition was 23.7% (active).

For the molecule `C[C@@H]1CN([C@@H](C)CO)C(=O)c2cc(NC(=O)C3CCCCC3)ccc2O[C@@H](C)CCCCO[C@@H]1CN(C)C(=O)Nc1ccccc1`, the CPE inhibition was -1.11% (inactive). The same measure for `C[C@H](CO)N1C[C@H](C)[C@H](CN(C)Cc2ccncc2)Oc2ccc(NC(=O)Nc3ccc(F)cc3)cc2C1=O`: -10.5% (inactive).

(Values after PubChem BioAssay AID651640 (Broad Institute, 2012).)
